Assay outcomes (PubChem)
DT40 TDP1 CPT: growth inhibition of DT40 Tdp1-/-;hTDP1 cells with camptothecin (screen for TDP1 inhibitors); chicken DT40 Tdp1-/-;hTDP1 cells + 20 nM CPT, ATP luminescence, 48 h; Potency, µM (top dose mostly 46.2 µM), without a hit: at the top dose activity change, negative = growth inhibition, hits mostly inhibitors; hit rate 12% among 420,000; also: potency is read from the fitted curve at half-maximal effect; % is scaled to controls: 0 for no effect and ±100 for the full control effect; nearly all actives have a fitted effect of over 55% in size
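Chicken DT40 Tdp1-/- cells stably complemented with human TDP1 were seeded at 400 cells/well in medium containing 20 nM camptothecin, exposed to pin-transferred compounds, and grown at 37 °C for at least 48 hr. Viability was read as ATP luminescence.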
HepG2 viability: kills HepG2 cells in TGF-b inhibitor counter-screen | HepG2 CAGA-GFP viability, ATP luminescence, 18 h | Potency, µM (highest dose often 46.1 µM), without a hit: top-dose activity change, negative = cytotoxicity, hits mostly cytotoxic | hit rate 0.76% among 410,000 | AID 588856; also: potency is read from the fitted curve at half-maximal effect
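HepG2 CAGA-GFP cells (1000/well, DMEM with 1% FBS) received compound, then TGF-beta at 500 pg/mL final, and were incubated 18 hours at 37 degrees C. Viability was read by CellTiter-Glo luminescence. Media-only wells were set as complete cell-killing and DMSO as no toxicity.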
TDP1 cell noCPT: qHTS for Inhibitors of human tyrosyl-DNA phosphodiesterase 1 (TDP1): qHTS in cells in absence of CPT; Potency, µM (top dose mostly 46.2 µM), for the others: at the highest dose activity change, negative = growth inhibition, most hits filed as inhibitors; hit rate 15% among 420,000; AID 686978, 2013; DT40 Tdp1-/- hTDP1 cells, no CPT, ATP luminescence, 48 h; also: potency is read from the fitted curve at half-maximal effect; % is scaled to controls: 0 for no effect and ±100 for the full control effect; nearly all actives have a fitted effect of over 55% in size
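Camptothecin absent (DMSO only). Human TDP1-complemented DT40 knockout cells, 400 cells/well, 37 °C for minimum 48 hr; ATP measured via CellTiter-Glo, 30 min dark incubation, luminescence.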
IL-1B inflam inh: inflammasome signaling inhibition, IL-1 beta readout; activity change, % at 57.5 µM; hit rate 4.7% among 360,000; THP-1 LPS/ATP IL-1B secretion, AlphaLISA, 16 h; hits give low values; in the data active = activity change below about -50%; inconclusive = mostly about -30% to -49%; also: % is scaled to controls: 0 for no effect and ±100 for the full control effect
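Secreted IL-1B measured by AlphaLISA bead assay after 16 h compound exposure of THP-1 cells; compounds (final up to 57.5 uM) added 1 h before LPS (250 ng/mL) and ATP (1.25 mM) stimulation; lower signal means less secretion.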
TDP1 block: blocks human tyrosyl-DNA phosphodiesterase 1 | hit rate 0.28% among 350,000 | Potency, µM (titrated, usually from 130 µM), without a hit: at the highest dose activity change, negative = inhibition, hits mostly inhibitors | recombinant TDP1, AlphaScreen DNA substrate cleavage | Q9NUW8; also: potency is read from the fitted curve at half-maximal effect; % is scaled to controls: 0 for no effect and ±100 for the full control effect; nearly all actives have a fitted effect of over 40% in size
Target sequence (Q9NUW8 whole entry, looked up): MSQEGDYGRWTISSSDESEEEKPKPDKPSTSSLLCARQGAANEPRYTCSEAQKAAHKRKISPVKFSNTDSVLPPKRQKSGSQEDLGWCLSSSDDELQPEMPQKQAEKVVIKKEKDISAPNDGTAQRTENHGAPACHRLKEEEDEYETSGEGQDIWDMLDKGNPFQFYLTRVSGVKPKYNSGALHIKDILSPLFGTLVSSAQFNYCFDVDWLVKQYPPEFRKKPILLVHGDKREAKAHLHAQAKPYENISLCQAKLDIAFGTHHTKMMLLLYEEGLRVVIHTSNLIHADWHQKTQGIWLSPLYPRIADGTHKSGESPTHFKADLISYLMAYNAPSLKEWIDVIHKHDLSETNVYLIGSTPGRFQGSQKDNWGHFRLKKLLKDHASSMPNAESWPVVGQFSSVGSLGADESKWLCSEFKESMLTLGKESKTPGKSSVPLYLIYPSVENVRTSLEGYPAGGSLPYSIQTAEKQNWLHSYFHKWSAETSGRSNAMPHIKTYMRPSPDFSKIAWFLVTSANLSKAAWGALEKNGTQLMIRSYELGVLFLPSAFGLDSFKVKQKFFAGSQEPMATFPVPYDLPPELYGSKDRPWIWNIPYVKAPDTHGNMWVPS
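E. coli-derived human Tdp1, 1 nM final. Cpd preinc 15 min RT; substrate 15 nM final, 5 min RT; AS bead mix 10 ug/ml final, 10 min RT. Signal loss = tyrosine-FITC cleavage. No-enzyme wells = max signal.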
TGFb SMAD3 inh: blocks TGF-b signaling; Potency, µM (doses to about 46.1 µM), for inactives: at the highest dose activity, negative = inhibition, usual class: inhibitors; HepG2 CAGA-GFP TGF-b/SMAD3 reporter, GFP fluorescence, 18 h; TGF-beta stimulated, 500 pg/mL final; hit rate 1.2% among 410,000; also: potency is read from the fitted curve at half-maximal effect; % is scaled to controls: 0 for no effect and ±100 for the full control effect; nearly all actives have a fitted effect of over 65% in size
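Using HEPG2 CAGA-GFP reporter cells at 1000 cells/well, we pinned test compounds, stimulated with recombinant TGF-beta (500 pg/mL final) and measured total well GFP after 18 h.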
Starred values were filed as active, the others as inactive; ? = inconclusive; . = not tested or not shown; [ ] = dose if it differs, or a comment. Sampled rows, rich in hits. Any-hit rate of the full collection: about 19%. Unless noted, calls follow the shape of the dose curve; as a rule, active = well fitted curve in the direction sought with a large enough effect; inconclusive = small, poorly fitted or top-dose-only effect, or another doubt; inactive = no such curve, though single readings can be large; an effect the other way counts as inactive or inconclusive.

SMILES | DT40 TDP1 CPT | HepG2 viability | TDP1 cell noCPT | IL-1B inflam inh | TDP1 block | TGFb SMAD3 inh
COc1ccccc1N1CCN(c2cc(C)nc3nncn23)CC1 | ? | -4% | ? | . | 0% | -10%
Cc1ccc(C)c(N2CCN(C(=O)C3CCCN(S(=O)(=O)c4cnc[nH]4)C3)CC2)c1 (stereo not given) | ? | -15% | ? | -13 | 3% | 3%
O=C(COc1ncnc2c(Cl)cc(Cl)cc12)Nc1cc([N+](=O)[O-])ccc1Cl | -1% | -21% | -7% | -6 | 1% | 17%
CCNc1ncc2nc(-c3cccs3)c(=O)n(CCC#N)c2n1 | -17% | . | -13% | . | . | .
COc1ccc(S(=O)(=O)N2CCN(c3ccc4nnc(-c5ccccc5)n4n3)CC2)cc1 | 12µM* | -35% | ? | 0 | 7% | ?
CCc1ccccc1NC(=O)CN1CCCN(Cc2cc(C)ccc2C)S1(=O)=O | 15µM* | -35% | 16µM* | . | -3% | 18µM*
Cc1cc(C)n(-c2nc3ccccc3c(=O)n2OCC(=O)Nc2c(C)cccc2C)n1 | ? | -4% | 18µM* | -1 | 7% | 0%
CCN(C(=O)CN1C(=O)c2ccccc2Sc2ccc(C(=O)OC)cc21)c1cccc(C)c1 | ? | -3% | 23µM* | . | 7% | .
COc1ccc(-c2ccc(=O)n(Cc3c(F)cccc3Cl)n2)cc1 | 15µM* | -27% | 7.3µM* | 4 | . | ?
Cc1nc(NC(=O)CC(C)C)sc1-c1csc(Nc2ccc(Cl)cc2Cl)n1 | ? | -11% | 18µM* | 7 | 10% | -16%
CCOc1ccc(-c2noc(-c3csc([C@@H]4C[C@H](O)[C@@H](CO)O4)n3)n2)cc1 | ? | -2% | 23µM* | -10 | . | -18%
COc1ccc(C(O)c2nc(-c3ccc(N(C)C)cc3)cs2)cc1 (stereo not given) | ? | -21% | 18µM* | -7 | . | 1%
O=C(O)c1ccc2c(c1)C(=O)N([C@H](Cc1ccc(F)cc1)C(=O)O)C2=O | . | . | . | . | 7% | .
CCOc1ccc(Nc2c(S(=O)(=O)c3ccccc3)cnc3ccc(CC)cc23)cc1 | ? | -27% | ? | . | 2% | 11µM*
COc1ccc(C(=O)Nc2ccc(C)cn2)cc1S(=O)(=O)N1CCCc2ccccc21 | ? | -20% | ? | -6 | 4% | ?
COc1ccc(C(=O)Nc2ccc(N3CCN(Cc4ccccc4)CC3)cc2)cc1 | -14% | 0% | -17% | 24 | -8% | -2%
CCOc1ccc(NC(=O)C2CCCN(c3cnccn3)C2)cc1 (stereo not given) | 7% | 0% | -19% | -9 | 5% | -7%
O=C(CN1C(=O)c2cccnc2Oc2ccc(Cl)cc21)NC1CCCCC1 | ? | -64% | -22% | -4 | . | -30%
Cc1cccc(Nc2nc(C#N)nc(NC3CCCC3)n2)c1 | . | . | . | . | -5% | .
COc1ccccc1CNCc1cccc(Oc2ccccc2)c1 | ? | -18% | ? | -83* | -8% | -3%
COC(=O)C1CSC(c2ccc(Cl)cc2)N1C(=O)c1ccccc1 (stereo not given) | 21µM* | -23% | 18µM* | 53 | 5% | -9%
CCN(CC)CCCN(Cc1cc2cc3c(cc2[nH]c1=O)OCO3)C(=S)Nc1ccccc1OC | 18µM* | -14% | -15% | -29 | 0% | -10%
O=C(O/N=C\c1ccc(N2CCCCC2)c([N+](=O)[O-])c1)c1ccc(Cl)cc1Cl | ? | 7% | -24% | -1 | 9% | 1%
CCN(CC)c1ccc(/C=N/Nc2nc3ccccc3[nH]2)c(O)c1 | 4.6µM* | -32% | 4.6µM* | -59* | 11% | 16µM*
CCCOc1ccc(C(F)(F)F)cc1NC(=O)CCc1c(C)noc1C | ? | -17% | ? | -26 | -4% | 1%
SMILES | DT40 TDP1 CPT | HepG2 viability | TDP1 cell noCPT | IL-1B inflam inh | TDP1 block | TGFb SMAD3 inh
CN(C)S(=O)(=O)c1ccc(NC(=O)C2CC(=O)N(Cc3ccccc3Cl)C2)cc1 (stereo not given) | 8% | 0% | 0% | 13 | -6%[0.505 µM] | -33%
COc1cc(CN(C(=O)COc2ccc(Cl)cc2)c2ccccn2)cc(OC)c1OC | 18µM* | -26% | 8.2µM* | . | -1% | -23%
O=C(C[C@H]1C=C[C@@H](NC(=O)Cc2cccnc2)[C@@H](CO)O1)NCc1ccc2c(c1)OCO2 | -3% | . | 6% | 24 | . | .
COc1ccc(-c2cc(NC=O)c3ncc(-c4cccc(C(F)(F)F)c4)n3c2)c(OC)c1 | 18µM* | -35% | 15µM* | -27 | . | -24%
Cc1ccc([N+](=O)[O-])cc1N/C=C1\CCc2ccccc2C1=O | 21µM* | -33% | ? | 7 | 5% | 4%
CC(C)c1ccc(C2(C)NC(=O)N(CC(=O)NC3CCCC(C)C3C)C2=O)cc1 (stereo not given) | ? | -32% | 21µM* | ? | 0% | ?
COc1ccc(S(=O)(=O)N2CCN(c3ccc(C)cc3C)CC2)cc1OC | 21µM* | -18% | ? | 10 | 2% | -35%
COc1ccc(N2CCN(S(=O)(=O)c3cn(C)cn3)CC2)cc1 | 0% | 7% | 26% | 9 | 4% | 4%
Cc1ccc2c(c1)NC(=O)C(CC(=O)NCCCN1CCN(c3cc(C)ccc3C)CC1)O2 (stereo not given) | 8.2µM* | -38% | 7.3µM* | -30 | 0% | -16%
CCOc1cc(N2CCOCC2)c(OCC)cc1NC(=O)COc1cccc(CC)c1 | 18µM* | -17% | 8.2µM* | 15 | 6% | -20%
CCCCC(=O)N1CCN(c2nc3ccc(F)cc3s2)CC1 | ? | -49% | 8.2µM* | -2 | 0% | ?
Cc1ccc(NC(=O)CN(C)CC(=O)N(CC(C)C)c2c(N)n(CC(C)C)c(=O)[nH]c2=O)c(C)c1 | 0% | 3% | 16% | -8 | 0% | 10%
CC(=O)Nc1ccc(C(=O)n2cnc3cc(C)c(C)cc32)cc1 | -114% | 0% | -110% | 24 | 2% | 24%
O=C(COc1ccccc1F)Nc1ccc(Cl)c(-c2nc3ccccc3[nH]2)c1 | ? | -22% | 13µM* | . | 3% | ?
